Pf growth 48h = inhibits P. falciparum growth in the first generation, 48 h | Potency, µM (highest dose often 28.7 µM), for the others: at the highest dose activity change, negative = inhibition, usual class: inhibitors | 310,000 tested, 5.9% active | P. falciparum luciferase growth in erythrocytes, 48 h; further: potency means the concentration at half of the fitted maximal effect; on the % scale 0 is the no-effect control and ±100 the full control effect
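Luminescence readout; reporter = integrated firefly luciferase in P. falciparum. RBC culture at 2% hematocrit, 0.1% parasitemia final, 37 C/5% CO2; decreased signal taken as growth inhibition.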
CHX counter = affects cycloheximide protein synthesis inhibition readout, counter-screen; max response, %; cell reporter, cycloheximide protein synthesis inhibition counterscreen; 300,000 tested, 12% active; in the data active means max response mostly above about 13%, no sharp cut-off; inactive means mostly below about 14%; further: read at 38.3 µM for the half of the compounds with a filed dose; 0% is about no effect
Pf growth 96h = P. falciparum growth inhibition at 96 hour, primary screen for plastid delayed-death inhibitors; P. falciparum luciferase reporter growth, 96 h; Potency, µM (doses to about 28.7 µM), for the others: at the highest dose activity change, negative = inhibition, most hits filed as inhibitors; 320,000 tested, 6.9% active; further: potency means the concentration at half of the fitted maximal effect; on the % scale 0 is the no-effect control and ±100 the full control effect
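Luminescence readout: decreased luciferase signal marks inhibited growth of reporter-expressing P. falciparum in infected red cells (2% hematocrit, 0.05% parasitemia final), exposed to compound two generations (96 h, 37 C, 5% CO2).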
AMA1 RON2 block = inhibitors of Plasmodium falciparum AMA1-RON2 interaction; AlphaScreen AMA1-biotinylated RON2 peptide binding; AID 720542; Potency, µM (highest dose often 58.2 µM), for inactives: at the top dose activity change, negative = inhibition, hits mostly inhibitors; 360,000 tested, 0.2% active;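 further: potency means the concentration at half of the fitted maximal effect; 0% = vehicle wells and -100% = peptide control; nearly all actives have a fitted effect of over 45% in size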
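AMA1 (3D7) with his tag at 25 nM final met compounds first, then biotinylated RON2 peptide at 25 nM; detection used donor plus acceptor beads, 10 µg/mL apiece, read by AlphaScreen after 30 min at room temperature.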
Shiga inhibitor = inhibitors of Shiga toxin in Vero cells; inhibition, % at 38.7 µM; 290,000 tested, 9.2% active; Vero cells, Shiga toxin protein synthesis inhibition reporter; in the data active means inhibition mostly above about 28%, no sharp cut-off; inactive means mostly below about 43%; further: 0% is about no effect
HCV inhibitor = inhibitors of hepatitis C virus infection; Huh7.5.1 HCVcc-Cre infection, luciferase reporter, 44 h; Potency, µM (highest dose often 41.8 µM), for inactives: top-dose activity change, negative = inhibition, most hits filed as inhibitors; 340,000 tested, 3.4% active; AID 651820; further: potency means the concentration at half of the fitted maximal effect; on the % scale 0 is the no-effect control and ±100 the full control effect
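1,000 cells/well; 4 h culture; + compound; + HCVcc-Cre (~0.5 moi); 44 h; luciferase substrate, RT 15 min; read 15 sec.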
* hit, by the source's call; i = inactive; u = inconclusive; x = no result shown; [ ] = another dose, or the depositor's remark. Most compounds without a hit are left out; they make up all but 21% or so of the library. Unless noted, the call rests on the fitted dose curve; in most records, active means well fitted curve in the direction sought with a large enough effect; inconclusive means small, poorly fitted or top-dose-only effect, or another doubt; inactive means no such curve, though single readings can be large; an effect the other way counts as inactive or inconclusive.

SMILES	Pf growth 48h	CHX counter	Pf growth 96h	AMA1 RON2 block	Shiga inhibitor	HCV inhibitor
Oc1ccc2c(c1)oc1cc(O)ccc12	60%	45*	-24%	-3%	63*	u
CCc1ccc(C(=O)Nc2cc3c(cc2Cl)OCCCO3)cc1	83%	60*	285%	1%	84*	u
CCc1ccc(C2=NN(C(C)=O)C(c3ccco3)C2)cc1 (stereo unspecified)	52%	34*	-5%	-2%	79*	-1%
CCN(CC)S(=O)(=O)N1CCC(C(=O)NCc2ccc3c(c2)OCO3)CC1	-10%	-5	2.6µM*	-7%	-7	26%
CNc1ccc(/C=C\CCCO)cn1	x	x	x	3%	x	x
CCN1CCN(c2cc(C)c3cc(NC(=O)CCC(=O)N4CCN(c5ccccc5OC)CC4)ccc3n2)CC1	u	17*	88%	-3%	4	u
CC1CCCCC1NC(=O)CN(C)S(=O)(=O)c1ccc2c(c1)CCC(=O)N2 (stereo unspecified)	-8%	-3	u	-1%	8	11%
Cc1cc(C)nc(NC(=O)c2cc(-c3ccc(C)s3)nc3ccccc23)c1	u	10	-83%	29%	1	4%
COc1ccc(-c2ccc3oc(-c4ccc(OC)cc4)c(-c4cc(OC)c(OC)c(OC)c4)c3c2)cc1	x	x	x	4%	x	13%
Brc1ccc2ncnc(Nc3cccc4ccccc34)c2c1	u	0	13µM*	-6%	12	u
CNCCCC1c2ccccc2C=Cc2ccccc21	u	-4	12µM*	4%	-17	u
CN(C)S(=O)(=O)c1ccc(NC(=O)Cn2c(-c3ccccc3)noc2=O)cc1	x	1	4.7µM*	32%	-7	7%
CCn1cc(/C=C(\NC(=O)c2ccc(OC)c(OC)c2)C(=O)N2CCN(C)CC2)c2ccccc21	u	-3	10µM*	-10%	-9	15%
C=CCN1C(=O)c2cccc3c(N4CCCCC4)ccc(c23)C1=O	47%	46*	-29%	40%	130*	0%
N#CCc1c(C#N)c(N)nc(N2CCN(c3ccc(F)cc3)CC2)c1C#N	9.3µM*	1	x	8%	-24	u
O=C(NC(=S)NCCCN1CCOCC1)c1ccc(Br)cc1	0%	21*	-6%	16%	25	14%
CS(=O)(=O)N1CCC(C(=O)Nc2ccc3c(c2)OCO3)CC1	x	8	21%	1%	-13	13%
Oc1c(N=NC(=S)Nc2ccccc2F)c2ccccc2n1Cc1ccc(F)cc1	2.1µM*	7	u	17%	-3	u
O=C(NNC(=O)c1cccs1)c1ccncc1	-3%	16	10%	u	-12	3%
O=C(N/N=C/c1ccc(O)cc1)c1cncc(Br)c1	5%	11	u	4%	21	19%
CC[C@]12C(=O)N(C)C[C@H]([C@@H]3C(=O)N(Cc4ccccc4)C(=O)[C@@H]31)N2C(=O)c1ccc(F)cc1	x	x	x	8%	x	3%
CC(NC(=O)c1cccnc1Sc1ccccc1)c1ccc(S(N)(=O)=O)cc1 (stereo unspecified)	13%	-1	-22%	13%	-25	16%
COc1ccc(-c2c(S(=O)(=O)c3ccccc3)cnn2-c2ccccc2)cc1	u	7	6.6µM*	-20%	-27	-19%
CCN(CC)S(=O)(=O)c1cccc(C(=O)N[C@H](C(=O)Nc2nc3ccccc3s2)C(C)C)c1	0%	17*	u	-5%	19	-17%
CCCCC(CC)COC1(c2ccccc2)OC(=O)c2ccccc21 (stereo unspecified)	9.3µM*	0	8.3µM*	12%	23	x
SMILES	Pf growth 48h	CHX counter	Pf growth 96h	AMA1 RON2 block	Shiga inhibitor	HCV inhibitor
O=C1[C@@H]2[C@H](C(=O)N1CC(O)COCc1ccccc1)C1C=C[C@H]2C1 (stereo partly specified)	x	x	x	3%	x	36%
Cn1cnc(S(=O)(=O)N2CCCCC2c2cc(C(=O)Nc3cccc4c3CCCC4)no2)c1 (stereo unspecified)	x	x	x	0%	x	x
O=C(NCCC1=CCCCC1)C1CCC(CNc2c(N3CCCCC3)c(=O)c2=O)CC1 (stereo unspecified)	9.3µM*	0	u	-13%	3	8%
O=C(Nc1ccc2nc(C3CC3)n(Cc3ccc(F)cc3)c(=O)c2c1)c1ccco1	1.9µM*	20	x	u	46	22µM*
COc1ccc(CCNC(=O)COC(=O)c2ccccn2)cc1	x	x	x	38%	x	6%
COc1ccc(C(=O)N/N=C\c2ccc(OC)c(COc3ccccc3Br)c2)c(OC)c1	-6%	-2	-20%	45%	14	18µM*
CCc1ccc(NC(=O)CSc2nc3cc(C(=O)OC)ccc3c(=O)n2Cc2ccco2)cc1	34%	-3	-12%	-12%	-7	13%
O=C(CCNC(=O)c1ccccc1Cl)NCCC1=CCCCC1	u	x	14%	8%	x	1%
S=C(NCC1CCCO1)Nc1cccc2ccccc12 (stereo unspecified)	12%	6	1µM*	-4%	-10	7%
O=C(NC1CCCCCCC1O)c1ccccc1 (stereo unspecified)	x	x	x	-13%	x	27%
COc1ccc(OC)c(C2CC(=O)Nc3c2c(=O)[nH]c2ncnn32)c1 (stereo unspecified)	23%	-5	15%	-10%	14	20%
CN(Cc1ccc(Cl)s1)C(=O)CCl	9.3µM*	8	1.5µM*	10%	21	u
CC[C@H](C)[C@H]1O[C@]2(CC[C@@H]1C)C[C@@H]1C[C@@H](CC=C(C)[C@@H](O[C@H]3C[C@H](OC)[C@@H](O[C@H]4C[C@H](OC)[C@@H](O)[C@H](C)O4)[C@H](C)O3)[C@@H](C)C=CC=C3CO[C@@H]4[C@H](O)C(C)=C[C@@H](C(=O)O1)[C@]34O)O2	x	x	x	-6%	x	u
C[C@@H](CSc1ccccc1)CN1CC[C@H](O)CCC1=O	6%	0	u	-9%	6	-10%
CCCCOC1(c2ccccc2)OC(=O)c2ccccc21 (stereo unspecified)	u	24	u	11%	-6	x
CC(C)NCCCCOc1ccc(Br)cc1Cl	u	8	27%	11%	10	10µM*
O=C(NNC(=S)NC(=O)c1cccs1)c1ccc(O)cc1	2%	23	u	134%	28*	-6%
CCOc1ccc2[nH]c(=O)c(CN(CCO)C(c3nnnn3C3CCCCC3)C(C)C)cc2c1 (stereo unspecified)	3.3µM*	-2	-18%[5.75 µM]	-9%	-15	16%
c1ccc(Cc2nnc3sc(C4COc5ccccc5O4)nn23)cc1 (stereo unspecified)	-7%	0	u	0%	1	-15%
Cc1cc(C(=O)Nc2sc3c(c2C#N)CCC(C(C)(C)C)C3)no1 (stereo unspecified)	x	1	10µM*	-12%	-1	-19%

Screens: PubChem BioAssay, National Center for Advancing Translational Sciences (NCATS)
